Screening data as filed in PubChem BioAssay.
HT1080 IDH1KD tx: kills HT-1080 cells with IDH1 knockdown | HT-1080 IDH1 knockdown viability, ATP luminescence, 48 h | 2% of 360,000 active | AID 686971 | Potency, µM (highest dose often 46.1 µM), most hits filed as cytotoxic
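CellTiter-Glo luminescence after 48 h compound exposure at 37 degrees C of IDH1-knockdown HT-1080 cells in 5% FBS RPMI. %Activity scaled between DMSO wells and cell-free media wells, with curves fitted and assigned curve classes.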
Giardia kill: Giardia lamblia killing; Giardia lamblia trophozoite viability; activity change, % at 7.66 µM, hits read low; 0.15% of 340,000 active; AID 540267; in the data active = activity change below about -80%; inconclusive = between about -30% and that limit;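 note: parasites exposed to compound for two days anaerobically before the ATP read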
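Giardia trophozoites, 100 cells per well, were exposed to compounds for 48 hrs at 37 deg C under anaerobic conditions; viability was then read as ATP content by bioluminescence after 15-30 min at room temperature.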
TGFb inhibitor: blocks TGF-b signaling | HepG2 CAGA-GFP TGF-b/SMAD3 reporter, GFP fluorescence, 18 h; TGF-beta stimulated, 500 pg/mL final | Potency, µM (series often up to 46.1 µM), most hits filed as inhibitors | AID 588855 | 1.2% of 410,000 active; note: nearly all actives have a fitted effect of over 65% in size
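GFP signal (ex488/em500-530) from TGF-beta-stimulated HEPG2 CAGA-GFP cells, 500 pg/mL final, 18 h at 37 degrees C in DMEM plus 1% FBS, normalized to unstimulated and DMSO-stimulated controls.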
HepG2 viability: kills HepG2 cells in TGF-b inhibitor counter-screen | 0.76% of 410,000 active | HepG2 CAGA-GFP viability, ATP luminescence, 18 h | AID 588856 | Potency, µM (highest dose often 46.1 µM), most hits filed as cytotoxic
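CellTiter-Glo luminescence gave cytotoxicity after 18 hours at 37 degrees C. The cells were HepG2 CAGA-GFP in 1% FBS DMEM, stimulated with 500 pg/mL TGF-beta after compound addition. %Activity was normalised to no-cell wells (complete cell-killing) and DMSO (no toxicity), and curves were fitted and classified.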
HT1080NT lethal: kills 2HG-producing HT-1080-NT fibrosarcoma cells; HT-1080-NT fibrosarcoma viability, CellTiter-Glo ATP luminescence, 48 h; Potency, µM (top dose mostly 46.1 µM), most hits filed as cytotoxic; AID 686970; 1.6% of 360,000 active;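 note: NT is the 2HG producing partner of a matched IDH1 knockdown line; nearly all actives have a fitted effect of over 55% in size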
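A 48-hour cytotoxicity screen used HT-1080-NT cells plated 2 hours before compound delivery. ATP-based CellTiter-Glo luminescence measured viability, normalized to DMSO and no-cell controls.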
IL-1B inflam inh: inhibitors of inflammasome signaling (IL-1 beta secretion) | THP-1 LPS/ATP IL-1B secretion, AlphaLISA, 16 h; stronger effect = lower value | 4.7% of 360,000 active | activity change, % at 57.5 µM; in the data active = activity change below about -50%; inconclusive = mostly about -30% to -49%
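THP-1 cells pretreated 1 hr with compounds (up to 57.5 uM final), then stimulated with LPS (250 ng/mL final) plus ATP (1.25 mM final); secreted IL-1B measured by AlphaLISA after 16 hr, decreased signal indicating inhibition.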
Numbers stand for hits; i = inactive; ? = inconclusive; nt = no result shown; ! = a repeat was not active. Most compounds without a hit are left out; they make up all but 6.5% or so of the library. Unless noted, calls come from the whole dose curve; as a rule, active = well fitted curve in the direction sought with a large enough effect; inconclusive = small, poorly fitted or top-dose-only effect, or another doubt; inactive = no such curve, though single readings can be large; an effect the other way counts as inactive or inconclusive.

SMILES | HT1080 IDH1KD tx | Giardia kill | TGFb inhibitor | HepG2 viability | HT1080NT lethal | IL-1B inflam inh
COc1cccc(C2c3[nH]c4ccccc4c3C[C@H]3C(=O)N(C4CCN(Cc5ccccc5)CC4)CC(=O)N23)c1 (stereo partly drawn) | ? | i | ? | i | ? | -58
O=c1nccc(SCc2ccc(Cl)cc2Cl)[nH]1 | i | i | i | i | i | i
Cc1ccccc1C(=O)Nc1ccc(C(=O)N/N=C/c2ccncc2)cc1 | i | i | i | i | i | i
O=C(NC1(C(F)(F)F)N=C(c2ccccc2)N(C2CCCCC2)C1=O)c1ccc(F)cc1 (stereo not drawn) | nt | nt | i | i | nt | nt
CN(Cc1cn(C)nc1-c1cccc(Cl)c1)Cc1nccn1C | i | i | i | i | i | i
CCOc1ccc2nc(CN3CCN(Cc4ccccc4OCC)C(CCO)C3)ccc2c1 (stereo not drawn) | ? | i | i | i | i | -70
CC(C)(C)NCCC(O)c1cc(C(F)(F)F)nc2c(C(F)(F)F)cccc12 (stereo not drawn) | ? | i | ? | i | i | -88
O=S1(=O)CC(N2CCCCC2)C1CN1CCCCC1 (stereo not drawn) | i | nt | i | i | i | i
Cc1cc(=O)n(CC(=O)N2CCN(c3ccc(F)cc3)CC2)c2c1c(C)nn2C | nt | nt | 7.1µM | i | nt | nt
Cc1c(C)n(Cc2ccccc2)c2ncnc(NCCN(C)C)c12 | i | i | i | i | i | ?
COc1ccc(NC(=O)C#Cc2ccccc2)cc1 | ? | i | ? | i | ? | nt
C=CCn1c(SCc2c(C)noc2C)nc2ccccc2c1=O | 0.32µM | i | i | i | 0.56µM | i
CCOC(=O)c1cnc2c(C)cc(C)cc2c1Nc1cccc(C(=O)O)c1 | nt | nt | i | i | nt | nt
NC(=O)c1cc2c3ccccc3ccn2c1-c1ccccc1 | ? | i | ? | i | 1.6µM | -91
COc1ccc(N=Nc2ccc(N)nc2N)cc1 | i | i | i | i | ? | i
S=c1[nH]nc(COc2ccccc2)n1/N=C/c1ccccc1Br | i | i | i | i | i | i
Cc1cc(-c2csc(NC(=O)c3cccc(S(=O)(=O)N(C)C)c3)n2)c(C)n1-c1ccccc1 | i | i | i | i | i | i
COc1ccc(NC(C)C(=O)N/N=C/c2ccc([N+](=O)[O-])s2)cc1 (stereo not drawn) | i | -89 | 13µM | 18µM | i | i
COc1ccc(N2CC(NC(=O)c3ccc(S(=O)(=O)N4CCCCC4)cc3)CC2=O)cc1 (stereo not drawn) | nt | nt | i | i | nt | nt
COc1cccc(CNc2nc(NC(C)C)nc3ccsc23)c1OC | i | nt | ? | i | 15µM | -81
CCC1CCCCN1CC(C)(C)NS(=O)(=O)c1ccccc1 (stereo not drawn) | i | i | i | i | i | i
Cc1cc(C)c2sc(N(CCN(C)C)C(=O)CCS(=O)(=O)c3ccccc3)nc2c1 | i | i | i | i | i | i
O=C(N/N=C1\CC2CC=CC12)c1ccccc1Cl (stereo not drawn) | i | i | i | i | i | i
O=C(c1ccncc1)N(Cc1cc2ccccc2[nH]c1=O)C1CCCCC1 | 5.6µM | i | i | i | 7.1µM | i
O=C(CN1C(=O)CCC1=O)c1ccc(-c2ccccc2)cc1 | i | i | i | i | ? | i
O=C1C2C3C=CC(C3)C2C(=O)N1/N=C/c1cn(Cc2ccccc2)c2ccccc12 (stereo not drawn) | i | i | 4.47µM | i | i | i
COc1ccc(C2CC(c3ccccc3)Nc3nc(NC(=O)c4cccs4)nn32)cc1 (stereo not drawn) | i | i | i | i | i | i
O=C(COc1ccccc1)NCCc1csc(-c2cccc(F)c2)n1 | nt | nt | i | i | nt | nt
O=C(Nc1cccc(S(=O)(=O)c2cccc(NC(=O)C3CC3)c2)c1)C1CC1 | ? | i | i | i | ? | -74
CCNC(=O)COc1ccc(/C=C2\COc3ccccc3C2=O)cc1OC | 26µM | i | ? | i | ? | -102
